Values joined by “and” are separate entries in the source; they are usually repeats but may differ in a detail not shown here. Equal values may be shown once. Inconclusive results are not listed. Active and inactive are the calls of the source. Unless noted, calls come from the whole dose curve. Bridge positions count the residues as written; N and C are the ends. Square brackets hold non-standard residues; d marks the D form. Peptide text beside a SMILES is read from it. * marks the point of attachment. Sta = CC(C)C[C@H](N)[C@@H](O)CC(=O)O; hArg = N=C(N)NCCCC[C@H](N)C(=O)O; Isovaleryl = CC(C)CC(=O)*; Mpa = O=C(O)CCS
What was measured:
[1] = qHTS for Inhibitors of the Functional Ribonucleoprotein Complex (vRNP) of Lassa (LASV) Arenavirus: LASV Primary Screen - GLuc reporter signal (AID 1347082; calls by dose curve; tested in HEK293 reporter line; note: nearly all actives have a fitted effect of over 60% in size); settings: LASV minigenome vRNP, Gaussia luciferase reporter; series mostly up to 57.5 µM
[2] = qHTS for Inhibitors of the Functional Ribonucleoprotein Complex (vRNP) of Lassa (LASV) Arenavirus: Viability assay - alamar blue signal for LASV Primary Screen (AID 1347083; calls by dose curve; tested in HEK293 reporter line; note: nearly all actives have a fitted effect of over 80% in size); settings: cell viability, alamar blue fluorescence (LASV minigenome counter-screen); series mostly up to 57.5 µM
[3] = qHTS for Inhibitors of the Functional Ribonucleoprotein Complex (vRNP) of Lymphocytic Choriomeningitis Arenaviruses (LCMV): Viability assay - alamar blue signal for LCMV Primary Screen (AID 1347085; calls by dose curve; tested in HEK293 reporter line; note: nearly all actives have a fitted effect of over 80% in size); settings: alamar blue viability counter-screen, LCMV vRNP screen cells; series mostly up to 57.5 µM
[4] = target: Nucleoprotein (Lymphocytic choriomeningitis virus (strain Armstrong)) (UniProt P09992); experiment: qHTS for Inhibitors of the Functional Ribonucleoprotein Complex (vRNP) of Lymphocytic Choriomeningitis Arenaviruses (LCMV): LCMV Primary Screen - GLuc reporter signal (AID 1347086); settings: LCMV minigenome vRNP cell assay, Gaussia luciferase reporter; series mostly up to 57.5 µM; note: nearly all actives have a fitted effect of over 70% in size
Nucleoprotein (Lymphocytic choriomeningitis virus (strain Armstrong)), sequence (P09992 whole entry, looked up): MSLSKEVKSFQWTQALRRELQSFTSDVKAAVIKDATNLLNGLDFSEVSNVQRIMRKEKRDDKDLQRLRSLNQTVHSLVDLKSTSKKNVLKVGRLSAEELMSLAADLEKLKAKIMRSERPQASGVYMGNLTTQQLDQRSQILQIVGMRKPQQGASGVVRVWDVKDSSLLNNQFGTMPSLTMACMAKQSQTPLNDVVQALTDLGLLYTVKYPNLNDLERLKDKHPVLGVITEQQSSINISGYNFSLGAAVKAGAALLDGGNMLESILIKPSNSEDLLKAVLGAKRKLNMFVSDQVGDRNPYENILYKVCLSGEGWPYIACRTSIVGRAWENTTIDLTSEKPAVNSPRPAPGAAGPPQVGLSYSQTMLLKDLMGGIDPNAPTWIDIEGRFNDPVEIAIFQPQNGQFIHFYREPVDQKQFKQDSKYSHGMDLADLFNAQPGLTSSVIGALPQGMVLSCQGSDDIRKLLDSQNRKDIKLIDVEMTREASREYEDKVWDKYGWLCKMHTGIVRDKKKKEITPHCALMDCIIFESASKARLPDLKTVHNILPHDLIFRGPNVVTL
% is set by controls: 0 for no effect and ±100 for the full control effect; potency is the fitted concentration of half-maximal effect.

CCCCc1cc2ccccc2c(OCCN(C)C)n1
inactive: Potency [1] | Potency [2] | Potency [3] | Potency [4]

O=C(O)COC(=O)Cc1ccccc1Nc1c(Cl)cccc1Cl
inactive: Potency [1] | Potency [2] | Potency [3] | Potency [4]

Cc1cc(O)c(C(C)C)cc1Cl
inactive: Potency [1] | Potency [2] | Potency [3] | Potency [4]

c1ccc2c(c1)CCc1ccccc1N2
inactive: Potency [1] | Potency [2] | Potency [3] | Potency [4]

NC(=O)[C@@H]1CSSCCC(=O)N[C@@H](CCCCN=C(N)N)C(=O)NCC(=O)N[C@@H](CC(=O)O)C(=O)N[C@@H](Cc2c[nH]c3ccccc23)C(=O)N2CCC[C@H]2C(=O)N1 ([Mpa][hArg]GDWPC-NH2; disulfide 1-7)
inactive: Potency [1] | Potency [2] | Potency [3] | Potency [4]

Cc1nc2sccn2c(=O)c1CCN1CCC(=C(c2ccc(F)cc2)c2ccc(F)cc2)CC1
inactive: Potency [1] | Potency [2] | Potency [3] | Potency [4]

CC(C)(C)C(=O)C(Oc1ccc(Cl)cc1)n1ccnc1 (stereo not given)
inactive: Potency [1] | Potency [2] | Potency [3] | Potency [4]

O=C1C(c2[nH]c3ccccc3c2O)=Nc2ccccc21
inactive: Potency [1] | Potency [2] | Potency [3] | Potency [4]

Nc1ccn(C2CO[C@H](CO)O2)c(=O)n1 (stereo not given in full)
inactive: Potency [1] | Potency [2] | Potency [3] | Potency [4]

CN1CCN(CCCN2c3ccccc3Sc3ccc(S(=O)(=O)N(C)C)cc32)CC1
inactive: Potency [1] | Potency [2] | Potency [3] | Potency [4]

C[C@]12CCC(=O)C=C1CC[C@@H]1[C@@H]2CC[C@@]2(C)[C@H]1CC[C@]2(O)C(=O)CO
inactive: Potency [1] | Potency [2] | Potency [3] | Potency [4]

Cc1ccc(S(=O)(=O)NC(=O)NC2CCCC2)cc1
inactive: Potency [1] | Potency [2] | Potency [3] | Potency [4]

CC(C)COCC(CN(Cc1ccccc1)c1ccccc1)N1CCCC1 (stereo not given)
inactive: Potency [1] | Potency [2] | Potency [3] | Potency [4]

C[C@@H](CN(C)C)CN1c2ccccc2Sc2ccccc21
inactive: Potency [1] | Potency [2] | Potency [3] | Potency [4]

CC(C)CC(=O)N[C@H](C(=O)N[C@H](C(=O)N[C@@H](CC(C)C)[C@@H](O)CC(=O)N[C@@H](C)C(=O)N[C@@H](CC(C)C)[C@@H](O)CC(=O)O)C(C)C)C(C)C (Isovaleryl-VV[Sta]A[Sta]-OH)
inactive: Potency [1] | Potency [2] | Potency [3] | Potency [4]

O=c1cc(CO)occ1O
inactive: Potency [1] | Potency [2] | Potency [3] | Potency [4]

CN1CCOC(c2ccccc2)c2ccccc2C1 (stereo not given)
inactive: Potency [1] | Potency [2] | Potency [3] | Potency [4]

O=C(O)C(=O)Nc1cccc(-c2nn[nH]n2)c1
inactive: Potency [1] | Potency [2] | Potency [3] | Potency [4]

CCC(=O)O[C@]1(C(=O)SCF)[C@H](C)C[C@H]2[C@@H]3C[C@H](F)C4=CC(=O)C=C[C@]4(C)[C@@]3(F)[C@@H](O)C[C@@]21C
inactive: Potency [1] | Potency [2] | Potency [3]
active: Potency [4] 17.2 µM

O=C1C(CCS(=O)c2ccccc2)C(=O)N(c2ccccc2)N1c1ccccc1 (stereo not given)
inactive: Potency [1] | Potency [2] | Potency [3] | Potency [4]

CC(C)NCC(O)c1ccc2ccccc2c1 (stereo not given)
inactive: Potency [1] | Potency [2] | Potency [3] | Potency [4]

c1cnc(N2CCN(Cc3ccc4c(c3)OCO4)CC2)nc1
inactive: Potency [1] | Potency [2] | Potency [3] | Potency [4]

CCNC(=O)NCc1cccc(Cl)c1
inactive: Potency [1] | Potency [2] | Potency [3] | Potency [4]

COc1cc(NS(=O)(=O)c2ccc(N)cc2)ncn1
inactive: Potency [1] | Potency [2] | Potency [3] | Potency [4]

C[C@@H]1C[C@H]2[C@@H]3CCC4=CC(=O)C=C[C@]4(C)[C@@]3(F)[C@@H](O)C[C@]2(C)[C@H]1C(=O)CO
inactive: Potency [1] | Potency [2] | Potency [3] | Potency [4]

CNc1c2c(nn1C)CCCC2
inactive: Potency [1] | Potency [2] | Potency [3] | Potency [4]

N[C@@H](Cc1ccc(O)cc1)C(=O)O
inactive: activity change, negative = inhibition [1] 4.89% [at 11.5 µM] | activity change, negative = reduced viability [2] 15.7% [at 11.5 µM] | activity change, negative = lower viability [3] 1.19% [at 11.5 µM] | activity change, negative = inhibition [4] 16.2% [at 11.5 µM]

C[N+](C)(C)CC[N+]1(C)Cc2c(Cl)c(Cl)c(Cl)c(Cl)c2C1
inactive: Potency [1] | Potency [2] | Potency [3] | Potency [4]

CCOC(=O)N1CCC(Nc2ccc(Cl)cc2N)CC1
inactive: Potency [1] | Potency [2] | Potency [3] | Potency [4]

OC(CCN1CCCCC1)(c1ccccc1)c1ccccc1
inactive: Potency [1] | Potency [2] | Potency [3] | Potency [4]

Cc1oc(-c2ccccc2)nc1CCC(=O)c1ccc(CC2SC(=O)NC2=O)cc1 (stereo not given)
inactive: Potency [1] | Potency [2] | Potency [3] | Potency [4]

CC(C)(C)CC(=O)OCC(=O)[C@@]1(O)CC[C@H]2[C@@H]3CCC4=CC(=O)C=C[C@]4(C)[C@H]3[C@@H](O)C[C@@]21C
inactive: Potency [1] | Potency [2] | Potency [3] | Potency [4]

CN1CCN(C2Cc3ccccc3Sc3ccc(Cl)cc32)CC1 (stereo not given)
inactive: Potency [1] | Potency [2] | Potency [3] | Potency [4]

CN(C)c1ccc(C(=C2C=CC(=[N+](C)C)C=C2)c2ccc(N(C)C)cc2)cc1
active: Potency [1] 1.22 µM | Potency [2] 3.85 µM | Potency [3] 5.62 µM and 3.85 µM | Potency [4] 1.53 µM

CCOCCn1c(N2CCCN(C)CC2)nc2ccccc21
inactive: Potency [1] | Potency [2] | Potency [3] | Potency [4]

From PubChem BioAssay (NCATS)
